Screens as filed in PubChem.
D2 antagonist: D2 dopamine receptor (human) antagonism; AID 485344; 340,000 tested, 2% active; inhibition, % at 10 µM; P14416; HEK293 TREx D2 cells, calcium flux, dopamine EC80; in the data active = inhibition above about 30%; inactive = below that, where a call was filed
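HEK293 T-REx D2 cells, tet-induced, calcium dye no-wash. Cpd pintool add, 180 s kinetic, then EC80 DA, 180 s kinetic. Ca flux read.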
D2 PAM-1: D2 dopamine receptor (human) potentiation | HEK293 T-REx D2, calcium flux, EC20 dopamine potentiation | potentiation, % at 10 µM | 340,000 tested, 0.34% active | AID 485347;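 active = potentiation over 3 SD above the plate norm, cut at about 30% in these data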
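Potentiation of an EC20 dopamine calcium response measured kinetically over 180 s, after a preceding 180 s compound-only read flagging agonists. Cells: inducible Hek293 Trex D2 line, 4000/well, cultured overnight at 30 C before dye loading.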
D2 ag-1: agonists of human D2 dopamine receptor (beta-arrestin); P14416; DiscoveRx PathHunter D2 beta-arrestin, luminescence, 90 min; 100% = 57 uM dopamine signal; activation, % (no concentration beside the values); 360,000 tested, 0.084% active; AID 624465; in the data active = activation above about 40%; inconclusive = between about 15% and that limit
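DiscoveRx PathHunter D2 beta-arrestin cells (2,100/well) attached overnight, then compound-stimulated 90 min at 37 C in HBSS/10 mM HEPES/0.1% Tween-20 buffer; beta-galactosidase complementation read by luminescence after 1 h at ambient temperature. Dopamine 57 uM final (EC100) as control.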
D2 ag-2: agonists of human D2 dopamine receptor; activation, % at 2 µM; 340,000 tested, 0.53% active; HEK293 T-REx D2 cells, calcium flux agonist mode; AID 485358; P14416;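 active = activation over 3 SD above normal in the single-dose calcium agonist read, cut at about 30% in these data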
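Agonism scored from kinetic calcium signal (1 read/sec, 180 s) following compound pin transfer, after a 10 s baseline. Cells: HEK293 Trex line expressing inducible D2 receptor coupled to calcium, dye-loaded after overnight culture at 30 C.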
D2 PAM-2: potentiates the human D2 dopamine receptor allosterically. P14416. DiscoveRx D2 beta-arrestin cells, luminescence, 90 min; 100% = 57 uM dopamine signal. potentiation, % (concentration not given with the values). 360,000 tested, 0.23% active; in the data active = potentiation above about 50%; inconclusive = mostly about 30% to 49%
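PathHunter beta-arrestin assay in DiscoveRx D2 cells. Compounds were added with an EC20 of dopamine (50 nM final) for 90 min at 37 deg C. Luminescence was read 1 h after detection reagent, with 57 uM dopamine as the EC100 control.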
D3 ag: D3 receptor agonism confirmed, beta-arrestin readout. shares compounds with D2 ag-2. DiscoveRx D3 beta-arrestin cells, luminescence, 90 min. Potency, µM (titrated, usually from 76.9 µM), usual class: activators. 2,300 tested, 4% active. AID 720506; note: nearly all actives have a fitted effect of over 70% in size
Target sequence (P35462 whole entry, looked up): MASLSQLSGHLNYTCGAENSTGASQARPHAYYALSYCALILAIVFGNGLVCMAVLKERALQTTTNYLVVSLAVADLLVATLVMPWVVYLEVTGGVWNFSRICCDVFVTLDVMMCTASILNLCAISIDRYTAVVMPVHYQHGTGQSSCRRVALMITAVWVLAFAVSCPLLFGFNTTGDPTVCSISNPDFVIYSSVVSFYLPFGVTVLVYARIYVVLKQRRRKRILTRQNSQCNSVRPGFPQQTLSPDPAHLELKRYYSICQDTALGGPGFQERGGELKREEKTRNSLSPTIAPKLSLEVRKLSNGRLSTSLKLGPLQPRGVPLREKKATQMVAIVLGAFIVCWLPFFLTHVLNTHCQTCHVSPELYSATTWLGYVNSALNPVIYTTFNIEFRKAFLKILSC
D2 ag-3: D2 receptor agonism, beta-arrestin counterscreen | DiscoveRx PathHunter D2 beta-arrestin, luminescence, 90 min; response scale: percent relative to full dopamine signal | shares compounds with D2 ag-2 | Potency, µM (titrated, usually from 76.9 µM), hits mostly activators | AID 720507 | 2,300 tested, 5.9% active; note: nearly all actives have a fitted effect of over 70% in size
Of the large screens only hits and unclear results are named; the others gave an inactive call (follow-up assays come after a bar, where shown). This is a sample that favours compounds with a hit; in the whole collection about 2.4% have one here. Unless noted, calls come from the whole dose curve; as a rule, active = well fitted activation curve with a large enough effect; inconclusive = small, poorly fitted or top-dose-only effect; inactive = flat fitted curve, though single readings scatter.

CCCCNCCOCCOc1ccc(C)cc1[N+](=O)[O-]	none
COc1ccccc1-c1nnc(SCC(=O)N2CCCC2)o1	none (no result: D2 antagonist, D2 ag-2)
COc1ccc(-c2c(-c3cc(OC)cc(OC)c3)n(C)c3ccc(-c4ccc(S(N)(=O)=O)cc4)cc23)cc1	none | D3 ag inactive | D2 ag-3 inactive
O=C(O)CCCCCCCCc1cn(CCc2c[nH]c3ccccc23)nn1	D2 ag-2 93 | D3 ag inactive | D2 ag-3 inactive
CCOCCC(=O)Nc1ncc(S(=O)(=O)c2ccc([N+](=O)[O-])cc2)s1	D2 ag-1 inconclusive (no result: D2 antagonist, D2 PAM-1, D2 ag-2)
CCOC(=O)N1CCN(C/C(Cl)=C/c2ccccc2)CC1	D2 ag-1 inconclusive, D2 ag-2 49 | D3 ag inactive | D2 ag-3 inactive
COc1ccc(-c2cc(C(F)(F)F)n3ncc(C(=O)N4CCc5ccccc5C4)c3n2)cc1	none
O=C(CCl)Nc1ncc(S(=O)(=O)c2ccc([N+](=O)[O-])cc2)s1	D2 ag-1 inconclusive (no result: D2 antagonist, D2 PAM-1, D2 ag-2)
CON/C=C(\C=Nc1ccc(Cl)cc1Cl)c1ncc(C(F)(F)F)cc1Cl	none
O=C(c1ccco1)N1CCN(Cc2nc(-c3cccs3)no2)CC1	none | D3 ag inactive | D2 ag-3 inactive
COc1ccc([C@H]2C[C@@H](n3cc(C4CC4)nn3)[C@H](O)CN2C(=O)C2CCCCC2)cc1	none (no result: D2 antagonist, D2 PAM-1, D2 ag-2)
CCCn1cnc2c(oc3ccccc32)c1=O	none
CN1CCc2c(sc(NC(=O)CS(=O)(=O)c3ccccc3)c2C(N)=O)C1	none
Nc1c(Cl)ncnc1NCC(O)CO (configuration not stated)	none | D3 ag inactive | D2 ag-3 inactive
COc1ccc(NC(=O)c2ccc3ccccc3c2)cc1	none
CCOC(=O)C(NC(C)=O)(OCc1ccccc1)C(F)(F)F (configuration not stated)	D2 ag-2 67.4 | D3 ag inactive | D2 ag-3 inactive
Fc1ccc(CN2CCN(c3ncccn3)CC2)cc1	D2 antagonist 84, D2 ag-1 47, D2 ag-2 79 | D3 ag inactive | D2 ag-3 inconclusive
CCCCN(C(=O)c1ccc(N2C(=O)c3ccccc3C2=O)cc1)c1c(N)n(CC(C)C)c(=O)[nH]c1=O	none | D3 ag inactive | D2 ag-3 inactive
CC(C)(O)C#Cc1ccc(CN2CCN(C3CCCCC3)C(CCO)C2)s1 (configuration not stated)	D2 ag-2 42 | D3 ag inactive | D2 ag-3 inactive
Cc1ccc(C)c(NC(=O)CCN2CCN(c3ccccc3F)CC2)c1	D2 antagonist 67, D2 ag-2 47 | D3 ag inconclusive | D2 ag-3 inactive
COc1ccccc1NC(=O)c1cc([N+](=O)[O-])ccc1NCCN1C(=O)CCC1=O	D2 ag-2 47 | D3 ag inactive | D2 ag-3 inactive
O=C(c1ccc(F)cc1)N(Cc1ccco1)C1CCS(=O)(=O)C1 (configuration not stated)	none
CC1CCN(S(=O)(=O)c2ccc3nc(-c4ccccn4)cc(C(=O)NCCN(C)Cc4ccccc4)c3c2)CC1	none
COCc1c(C(=O)N2CCN(CCOc3ccccc3)CC2)oc2ccccc12	D2 antagonist 77.5, D2 ag-1 inconclusive, D2 ag-2 80.3 | D3 ag 0.316µM | D2 ag-3 inconclusive
CCOC(=O)C1CCN(CC(O)COc2ccc(C(C)(C)CC)cc2)CC1 (configuration not stated)	D2 antagonist 80.2, D2 ag-2 65.8 | D3 ag inactive | D2 ag-3 inconclusive
Nc1ccc2[nH]ncc2c1	D2 antagonist 34 | D3 ag inconclusive | D2 ag-3 inactive
O=C(CCc1nnc2ccc(NCc3ccccc3Cl)nn12)NC1CCCC1	none
CN=c1scc(-c2ccco2)n1/N=C/c1ccc(O)c(O)c1	D2 ag-1 49, D2 ag-2 36 | D3 ag inconclusive | D2 ag-3 35µM
Cc1[nH]c2ccccc2c1NC(=O)CN1CCN(C(=O)c2ccco2)CC1	D2 antagonist 61.1, D2 ag-1 54.3, D2 ag-2 86.8, D2 PAM-2 inconclusive | D3 ag inactive | D2 ag-3 inconclusive
COc1ccc(NC(=O)c2cc(-c3ccco3)on2)cc1	none
CS(=O)(=O)c1ccccc1C(=O)Nc1ccccc1Cc1ccccc1	none
CC(NC(=O)CCC(=O)N1CCCCCC1)c1ccccc1 (configuration not stated)	D2 ag-2 44.4 | D3 ag inactive | D2 ag-3 inactive
CC(NCC(O)COc1ccccc1)C1COc2ccccc2O1 (configuration not stated)	D2 antagonist 64.1, D2 ag-1 inconclusive, D2 ag-2 65.3 | D3 ag inactive | D2 ag-3 inactive
O=C(c1c(F)cccc1F)N1CCN(CCOc2ccccc2)CC1	D2 ag-2 60.0 | D3 ag inconclusive | D2 ag-3 inactive
Clc1ccc(-c2nc(-c3cnccn3)no2)cc1	none
CC(C)(O)C#Cc1ccc(CN2CCN(C3CCCCC3)C(CCO)C2)cc1 (configuration not stated)	none
CCOC(=O)c1c(N)n(-c2ccc(N)cc2)c2nc3ccccc3nc12	D2 ag-2 44 | D3 ag inactive | D2 ag-3 inactive
O=C(NCc1ccc(Cl)cc1)c1cnc2sc(N3CCCC3)nn2c1=O	none (no result: D2 antagonist, D2 ag-1, D2 PAM-2)
CCOC(=O)C(NCCCCl)c1ccccc1 (configuration not stated)	D2 ag-2 35 | D3 ag inactive | D2 ag-3 inactive
CSc1cccc(NC(=O)C2CCN(S(=O)(=O)c3cnc[nH]3)CC2)c1	none
CCOc1ccc(C(C(=O)NC(C)(C)C)N(CCOC)C(=O)CCC(=O)Nc2nccs2)cc1 (configuration not stated)	none (no result: D2 PAM-1)
Cc1ccc(C)c(CN2C(=O)c3ccccc3S(=O)(=O)c3ccc(C(=O)N4CCN(Cc5ccccc5)CC4)cc32)c1	none (no result: D2 antagonist, D2 ag-1, D2 ag-2, D2 PAM-2)
C/C=C(\C)CN1CCN(c2ccccc2)CC1	D2 antagonist 75, D2 ag-2 79 | D3 ag inactive | D2 ag-3 inactive
COc1ccc(C)cc1NC(=O)C(Sc1nnc(-c2cccs2)o1)c1ccccc1 (configuration not stated)	none | D3 ag inactive | D2 ag-3 inactive
COc1cc(C2NC(=O)NC(C)=C2C(=O)OCc2ccc(C)cc2)cc(OC)c1OC (configuration not stated)	D2 antagonist 35 | D3 ag inactive | D2 ag-3 inactive
CC(C)n1cc(C(=O)N2CCCC(N3CCN(c4cccc(Cl)c4)CC3)C2)cn1 (configuration not stated)	D2 ag-2 52.4 | D3 ag inactive | D2 ag-3 inactive
COC(=O)[C@H](Cc1c[nH]c2ccccc12)NCc1cccc(B(O)O)c1	none (no result: D2 antagonist, D2 PAM-1, D2 ag-2, D2 PAM-2)
Cc1sc2ncnc(N3CCCCC3)c2c1C	none
